The campaign covered roughly 69,000 compounds. About 8,600 (12%) showed an effect of 50% or more. The entries come from a sample that favours strong results as a whole.

This assay concerns Plasmodium berghei. In words: Screen against P. berghei liver stage (PbLuc), transformed with Luciferase, at 10uM. Format: functional, HepG2. The following applies: tested at 10 uM.
As for `Cn1cc(CC2CCN(C(=O)NCc3cn4ccsc4n3)C2)cn1` (centres undefined), the INHIBITION is 19.7%.

As for `COc1cc(CNc2nc3c(c(=O)[nH]2)CCNC3)cc(OC)c1OC`, the INHIBITION came out at 57.8%.

Consider `Cc1cc(CN2CCc3nc(N4CCOCC4)nc(O)c3CC2)c(C)s1`, for which the INHIBITION turned out to be 90.7%.

Consider `Cc1cnn(CC2CCCN2Cc2nc(C)c3ccccc3n2)c1` (centres undefined), for which the INHIBITION is 53%.

Regarding `CN1CCN(CC2CC2)C(=O)c2cnc(N3CCCC3)nc21`, the INHIBITION is recorded as 11%.

In the case of `COc1cc(C(=O)N2C[C@@H]3CC[C@H]2CN(Cc2cscn2)C3)ccn1`, the INHIBITION is reported as -16.3%.

On to `CC(C)C(=O)N1CCC[C@]2(C(=O)N(C)C)CN(c3ccccn3)C[C@@H]2C1`, for which the INHIBITION is -28%.

Take `O=C(CCc1cncc(F)c1)NS(=O)(=O)c1ccc(F)cc1F`: the INHIBITION stood at 30.3%.

Regarding `Cc1c(C(=O)NCC2CCS(=O)(=O)C2)cnn1-c1ccccc1` (centres undefined), the INHIBITION came to 57.8%.

Take `O=S1(=O)NC2(CCCN(CCc3ccccc3)C2)COc2ccccc21` (centres undefined): the INHIBITION is given as 24.2%.

Regarding `CCN1CC2(CCC1=O)CCN(C(=O)c1cn3cccnc3n1)CC2`, the INHIBITION is -13.6%.

With `CNC(=O)C1CC2(CCN(C(=O)c3csnn3)CC2)c2ccccc21` (centres undefined), the INHIBITION came out at 51.3%.

For the molecule `Cc1cnn(CC2CCCCN2C(=O)c2ccc(N(C)C)nc2)c1` (centres undefined), the INHIBITION is on record as -4.16%.

Consider `CC(CNC(=O)c1ccn(-c2ccc(F)cc2)n1)Cn1cccn1` (centres undefined), for which the INHIBITION is on record as 39.6%.

For `CN1[C@H](Cn2cncn2)C[C@@H]2CN(C3CCOCC3)CC[C@@H]21`, the INHIBITION is 34.6%.

Consider `O=C(NCCO)c1coc(Cn2cnc3ccccc32)n1`, for which the INHIBITION stood at 52%.

For the molecule `COc1ncnc2c1CCN(C(=O)NCc1cccnc1)CC2`, the INHIBITION was -18.2%.

`O=C(Cc1cccs1)N1Cc2nc(CN3CCCC3)oc2C1`: the INHIBITION came to 30.5%.

As to `CCC(C)N(CCOC)Cc1nc2c(cnn2C)c(=O)[nH]1` (centres undefined), the INHIBITION turned out to be 14.22%.

In the case of `COc1ccc(N(C)C(=O)c2cccc(S(C)(=O)=O)c2)cn1`, the INHIBITION was 40.7%.

For the molecule `CCc1[nH]nc(NC(=O)c2ccc(Cl)cn2)c1C`, the INHIBITION is recorded as -61.3%.

Regarding `CCC(CNC(=O)c1ccc(F)cc1F)N1CCc2ccccc2C1` (centres undefined), the INHIBITION is listed as 64.3%.

In the case of `O=C([C@H]1C[C@H]2OCC[C@H]2N(Cc2ccoc2)C1)N1CCCO1`, the INHIBITION stood at 19.4%.

On to `COc1cc(CNc2nc(N3CCOCC3)ns2)cc(OC)c1OC`, for which the INHIBITION is 8.05%.

On to `Cc1nc(CC(=O)NCCN2CCC(c3ccccc3C)C2)cs1` (centres undefined), for which the INHIBITION was 42.4%.

Consider `CCc1nc(NS(=O)(=O)c2cccc(F)c2C)no1`, for which the INHIBITION came out at 39.7%.

`Cc1csc(CNC(=O)N(C)Cc2ccncc2)n1`: the INHIBITION was -53.6835%.

Regarding `CC(C)(C#N)C(=O)Nc1nccn1Cc1ccc(Br)cc1`, the INHIBITION was determined as 60.1%.

Regarding `COc1cc(C)ccc1OCC(=O)NS(=O)(=O)c1ccc(Br)s1`, the INHIBITION is -2.19%.

In the case of `COc1cc(OC)cc(C(=O)N(C)Cc2nnc3ccccn23)c1`, the INHIBITION amounted to -6.14%.

Turning to `CCc1cnc(N2CC[C@H]3[C@@H]2CCC(=O)N3c2ccccc2)nc1`, the INHIBITION turned out to be 33.5%.

In the case of `Cc1ccc(C2(O)CCN(C(=O)c3cccc(S(C)(=O)=O)c3)CC2)nc1`, the INHIBITION is -6.09%.

Turning to `CC(C)c1cc(C(=O)N2C[C@@H]3CC[C@H]2CN(Cc2ccccn2)C3)no1`, the INHIBITION is on record as 41.8%.

As for `C=c1occc1=C1NN=C2SC(C#N)C(N)=NN21` (centres undefined), the INHIBITION is -14.8%.

Consider `O=C(c1cnccn1)N1CCc2c(COCC3CC3)cncc2C1`, for which the INHIBITION came out at 39.2%.

On to `Cc1cccc(C(=O)N2CCCSCC2CN2CCCC2)c1` (centres undefined), for which the INHIBITION is -19.7%.

`COC(=O)CC1CCN(C(=O)c2ccccc2-n2nnnc2C)CC1`: the INHIBITION was 9.57%.

On to `Cc1noc(C)c1CN1CCn2cc(CN3CCCC3)nc2C1`, for which the INHIBITION is on record as -15.2%.

Turning to `O=C(NC1CC(F)(F)C1)[C@]12COC[C@H]1CN(Cc1ccsc1)C2`, the INHIBITION worked out at 35.8%.

As for `CC(NCc1ccccc1Br)c1ccc2[nH]c(=O)[nH]c2c1` (centres undefined), the INHIBITION came to 51.6%.

With `Cn1c(C(=O)N2CCOCC2)nc2c1CCN(c1ncccn1)C2`, the INHIBITION was 14.2%.

Consider `CCC(C)[C@H](N)c1nnc(SCC(=O)Nc2ccc(C)cc2C)o1` (some centres undefined), for which the INHIBITION is listed as 40.4%.

On to `Cc1cccc(N2CCOCC3(C2)CN(c2cncnc2)C(=O)CO3)n1` (centres undefined), for which the INHIBITION is 33.5%.

As to `Cc1ccc(Cl)c(NC(=O)NC2(C)CCOC2)c1` (centres undefined), the INHIBITION came out at 24.8%.

Regarding `CCOc1ccc(Br)cc1S(=O)(=O)N(CC)Cc1ccc(N(C)C)cc1`, the INHIBITION was found to be 61.5%.

As to `CC1CCN(c2nc3c(cnn3-c3ccccc3)c(=O)[nH]2)CC1`, the INHIBITION is given as 89.6%.

With `CCc1nc(CCNC(=O)Nc2ccc(C(=O)NC)cc2C)cs1`, the INHIBITION was 1.28%.

In the case of `COc1cccc(-n2cc3[nH]c(=O)[nH]n3c2=O)c1`, the INHIBITION amounted to 3.68%.

With `c1ccc(NC[C@@H]2CCC[C@@H]3CN(Cc4nccs4)C[C@@H]32)nc1`, the INHIBITION was found to be 51.2%.

Consider `CN(Cc1ccc(F)cc1)C(=O)CN1CCCC(Cn2cncn2)C1` (centres undefined), for which the INHIBITION is 11.6%.

With `O=C(c1ccc2c(c1)[nH]c(=O)n2C1CCC(O)CC1)N1CCOCC1` (centres undefined), the INHIBITION stood at 48%.

On to `COc1ccccc1CCN1CCCC(CN(C)Cc2ccc(C)o2)C1` (centres undefined), for which the INHIBITION was 22%.

As to `CCS(=O)(=O)N1CC(=O)N(CCCc2ccccc2)CC(O)C1` (centres undefined), the INHIBITION is listed as 26.8%.

Turning to `OC(COCc1ccccc1)CN1CCC(Cn2cccn2)CC1` (centres undefined), the INHIBITION is listed as 43.5%.

The values are drawn from ChEMBL document CHEMBL4513216, “Probing the Open Global Health Chemical Diversity Library for Multistage-Active Starting Points for Next-Generation Antimalarials” (ACS Infect Dis, 2020).
